Read-out in assay [1]: Thrombomodulin, THBD (gene 7056)
The assay is described as follows: BSK_CASM3C_Thrombomodulin: BioMAP Diversity Plus: CASM3C Assay for Thrombomodulin Biomarker Activity (AID 2283051).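 Also: thrombomodulin protein level measured by ELISA 24 h after dosing.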 The settings on record: primary human coronary artery smooth muscle cells; actives raise or lower the signal.

Read-out in assay [2]: Tissue Factor, F3 (gene 2152)
The assay is described as follows: BSK_CASM3C_TissueFactor: BioMAP Diversity Plus: CASM3C Assay for Tissue Factor Biomarker Activity (AID 2283052).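 Also: cell surface tissue factor protein level read by ELISA.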 The note with it: primary human coronary artery smooth muscle cells; actives raise or lower the signal.

Read-out in assay [3]: Interferon-gamma inducible Protein 10 (IP10), CXCL10 (gene 3627)
The assay is described as follows: BSK_hDFCGF_IP10: BioMAP Diversity Plus: hDFCGF Assay for Interferon-gamma inducible Protein 10 (IP10) Biomarker Activity (AID 2283053). The note with it: primary human foreskin fibroblasts; actives raise or lower the signal. In a few lines: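 Primary foreskin fibroblasts, human; 24 h compound exposure; IP-10 by ELISA; bidirectional fit vs DMSO.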

Read-out in assay [4]: Urokinase-type plasminogen activator receptor (uPAR), PLAUR (gene 5329)
The assay is described as follows: BSK_CASM3C_uPAR: BioMAP Diversity Plus: CASM3C Assay for Urokinase-type plasminogen activator receptor (uPAR) Biomarker Activity (AID 2283054).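 Also: cell-surface uPAR protein level quantified by ELISA.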 The note with it: primary human coronary artery smooth muscle cells; actives raise or lower the signal.

Read-out in assay [5]: Vascular cell adhesion molecule 1 (VCAM1), VCAM1 (gene 7412)
The assay is described as follows: BSK_CASM3C_VCAM1: BioMAP Diversity Plus: CASM3C Assay for Vascular cell adhesion molecule 1 (VCAM1) Biomarker Activity (AID 2283055).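 Also: VCAM-1 protein level quantified by ELISA on the cells.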 The settings on record: primary human coronary artery smooth muscle cells; actives raise or lower the signal.

Read-out in assay [6]: Collagen III, COL3A1 (gene 1281)
The assay is described as follows: BSK_hDFCGF_CollagenIII: BioMAP Diversity Plus: hDFCGF Assay for Collagen III Biomarker Activity (AID 2283056). The note with it: primary human foreskin fibroblasts; actives raise or lower the signal. In a few lines:
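ELISA read-out of collagen III from human skin fibroblast cultures sampled 24 h post-dosing. Values were derived by bidirectional fitting relative to the DMSO vehicle control.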

Read-out in assay [7]: Epidermal growth factor receptor (EGFR), EGFR (gene 1956)
The assay can be described thus: BSK_hDFCGF_EGFR: BioMAP Diversity Plus: hDFCGF Assay for Epidermal growth factor receptor (EGFR) Biomarker Activity (AID 2283057). The settings on record: primary human foreskin fibroblasts; actives raise or lower the signal. In a few lines:
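hDFCGF system, primary human foreskin fibroblasts; compound 24 h; EGFR measured by ELISA; DMSO = negative control/baseline; bidirectional fitting.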

Read-out in assay [8]: Interleukin-8 (IL8), CXCL8 (gene 3576)
The assay can be described thus: BSK_hDFCGF_IL8: BioMAP Diversity Plus: hDFCGF Assay for Interleukin-8 (IL8) Biomarker Activity (AID 2283058). The note with it: primary human foreskin fibroblasts; actives raise or lower the signal. An outline of the steps:
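Cells used are human skin primary fibroblasts. Chemical is added, cultures run 24 h, then IL-8 is quantified by ELISA, and gain or loss versus DMSO control is fitted in both directions.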

Assay [9] is described as follows: BSK_hDFCGF_Proliferation: Cell Proliferation Assessment in the BioMAP Diversity Plus: hDFCGF Assay (AID 2283059).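 Also: curves fitted for both rise and fall of signal versus DMSO baseline.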 The settings on record: primary human foreskin fibroblasts. An outline of the steps:
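Sub-confluent human foreskin fibroblast cultures receive test chemical […]. Relative cell number is quantified by sulforhodamine B staining (0.1%, after 10% TCA fixation) at 560 nm, with bidirectional fitting referenced to DMSO.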

Read-out in assay [10]: Macrophage colony-stimulating factor (MCSF), CSF1 (gene 1435)
The assay can be described thus: BSK_hDFCGF_MCSF: BioMAP Diversity Plus: hDFCGF Assay for Macrophage colony-stimulating factor (MCSF) Biomarker Activity (AID 2283060). The note with it: primary human foreskin fibroblasts; actives raise or lower the signal. An outline of the steps:
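Primary human foreskin fibroblasts dosed with chemical; 24 h later, M-CSF quantified by ELISA; curves fitted in both directions vs DMSO negative control.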

Assay [11] is described as follows: BSK_hDFCGF_SRB: Viability Assessment in the BioMAP Diversity Plus: hDFCGF Assay (AID 2283061).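 Also: cells exposed to compound for 24 h before the read.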 The settings on record: primary human foreskin fibroblasts. An outline of the steps: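 Readout is SRB absorbance at 560 nm, reflecting total protein in parallel cultures of human foreskin fibroblasts harvested 24 h after chemical dosing. Activity was fitted bidirectionally relative to DMSO.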

Read-out in assay [12]: TIMP metallopeptidase inhibitor 1 (TIMP1), TIMP1 (gene 7076)
The assay can be described thus: BSK_hDFCGF_TIMP1: BioMAP Diversity Plus: hDFCGF Assay for TIMP metallopeptidase inhibitor 1 (TIMP1) Biomarker Activity (AID 2283062). The settings on record: primary human foreskin fibroblasts; actives raise or lower the signal. An outline of the steps: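 Human skin fibroblasts (primary), hDFCGF system; compound exposure 24 h; TIMP-1 by ELISA; bidirectional fit vs DMSO negative control; overt cytotoxicity by SRB in parallel wells.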

Read-out in assay [13]: Monokine induced gamma interferon (MIG), CXCL9 (gene 4283)
The assay can be described thus: BSK_hDFCGF_MIG: BioMAP Diversity Plus: hDFCGF Assay for Monokine induced gamma interferon (MIG) Biomarker Activity (AID 2283063). The settings on record: primary human foreskin fibroblasts; actives raise or lower the signal. An outline of the steps:
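Chemicals were added to primary human foreskin fibroblast cultures, which were sampled 24 h later. MIG levels were then quantified by ELISA and responses fitted in both directions relative to DMSO.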

Read-out in assay [14]: Vascular cell adhesion molecule 1 (VCAM1), VCAM1 (gene 7412)
The assay can be described thus: BSK_hDFCGF_VCAM1: BioMAP Diversity Plus: hDFCGF Assay for Vascular cell adhesion molecule 1 (VCAM1) Biomarker Activity (AID 2283065).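 As to AC50: VCAM-1 protein level quantified by ELISA after 24 h chemical exposure.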 The note with it: primary human foreskin fibroblasts; actives raise or lower the signal. An outline of the steps: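 Human foreskin fibroblast primary cells, chemical exposure 24 h; VCAM-1 by ELISA; bidirectional fit, DMSO = negative control/baseline.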

Read-out in assay [15]: Plasminogen activator inhibitor-1 (PAI1), SERPINE1 (gene 5054)
The assay can be described thus: BSK_hDFCGF_PAI1: BioMAP Diversity Plus: hDFCGF Assay for Plasminogen activator inhibitor-1 (PAI1) Biomarker Activity (AID 2283066). The settings on record: primary human foreskin fibroblasts; actives raise or lower the signal. An outline of the steps:
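Primary dermal fibroblasts (human foreskin), hDFCGF system; compound 24 h; PAI-1 by ELISA; bidirectional fit vs DMSO control.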

Read-out in assay [16]: Intercellular Adhesion Molecule 1 (ICAM1), ICAM1 (gene 3383)
The assay can be described thus: BSK_KF3CT_ICAM1: BioMAP Diversity Plus: KF3CT Assay for Intercellular Adhesion Molecule 1 (ICAM1) Biomarker Activity (AID 2283067). The settings on record: primary human keratinocytes with fibroblasts; actives raise or lower the signal. In a few lines: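 ICAM-1 levels are measured by ELISA 24 h after dosing a primary human co-culture of keratinocytes and foreskin fibroblasts. Activity in either direction is fitted relative to DMSO vehicle.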

Read-out in assay [17]: Interferon-gamma inducible Protein 10 (IP10), CXCL10 (gene 3627)
The assay can be described thus: BSK_KF3CT_IP10: BioMAP Diversity Plus: KF3CT Assay for Interferon-gamma inducible Protein 10 (IP10) Biomarker Activity (AID 2283068). The settings on record: primary human keratinocytes with fibroblasts; actives raise or lower the signal. An outline of the steps:
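ELISA read-out of IP-10 after 24 h chemical dosing of human skin primary co-culture (keratinocytes, foreskin fibroblasts). Gain or loss of signal relative to DMSO, bidirectional curve fit.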

The nature of assay [18]: BSK_KF3CT_SRB: Viability Assessment in the BioMAP Diversity Plus: KF3CT Assay (AID 2283069).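 Also: total protein by sulforhodamine B staining as a cytotoxicity measure; read 24 h after compound addition.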 The settings on record: primary human keratinocytes with fibroblasts. In a few lines: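 Human primary keratinocyte plus foreskin fibroblast co-culture exposed to chemicals for 24 h. Total protein measured by 0.1% sulforhodamine B staining after 10% TCA fixation, read at 560 nm; bidirectional fitting versus DMSO baseline.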

Read-out in assay [19]: Interleukin-1 alpha (IL1a), IL1A (gene 3552)
The assay is described as follows: BSK_KF3CT_IL1a: BioMAP Diversity Plus: KF3CT Assay for Interleukin-1 alpha (IL1a) Biomarker Activity (AID 2283070). The note with it: primary human keratinocytes with fibroblasts; actives raise or lower the signal. In a few lines:
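Human keratinocyte plus foreskin fibroblast primary co-culture, sampled 24 h after chemical dosing. IL-1a measured by ELISA; responses fitted bidirectionally against DMSO baseline (negative control), so gain or loss of signal both count.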

Read-out in assay [20]: Matrix Metallopeptidase 1 (MMP1), MMP1 (gene 4312)
The assay is described as follows: BSK_hDFCGF_MMP1: BioMAP Diversity Plus: hDFCGF Assay for Matrix Metallopeptidase 1 (MMP1) Biomarker Activity (AID 2283064). The note with it: primary human foreskin fibroblasts; actives raise or lower the signal. In a few lines: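 Primary human foreskin fibroblasts in the hDFCGF system were dosed with test chemical, and MMP1 was measured by ELISA 24 h later. Values come from bidirectional curve fitting against the DMSO baseline.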

“And” between values parts separate entries of the source, which are not always exact repeats. Identical values can stand only once. A structure can be active in one record and inactive in another. The source made the active and inactive calls. The calls were made as follows: active = hit-call score of the fitted dose curve at least 0.9, where 1 is the maximum; inactive = score below 0.9.

With `Cc1ccc(Nc2ccc(O)c3c2C(=O)c2ccccc2C3=O)cc1`, the result in assay [1], in [2], in assay [3], in assay [4], in assay [5] and in assay [6] was inactive. Also, the outcome in assay [7], in assay [8], in [10], in [11], in [12] and in [13] was inactive. The result in assay [14], in assay [16], in [17], in assay [18] and in assay [19] was inactive. Also, the figures for the AC50 in assay [9] and in assay [15] were 2.4 µM (active) and 1.61 µM (active), respectively.
For `NCCNCCN`, the outcome in assay [1], in assay [2], in assay [3], in assay [4], in assay [5] and in [6] was inactive. The result in [7], in [8], in assay [9], in [10], in assay [11] and in assay [12] was inactive. The outcome in [13], in assay [14], in assay [15], in assay [16], in assay [17] and in assay [18] was inactive. Moreover, in assay [19], the result was inactive.
Take `C[C@H]1C[C@@H]2[C@H]([C@@H](O)C[C@@]3(C)[C@H]2CC[C@]3(O)C(=O)CO)[C@@]2(C)C=CC(=O)C=C12`: the result in assay [1], in assay [2], in assay [3], in assay [4], in assay [6] and in [7] was inactive. Moreover, the outcome in assay [8], in assay [9], in assay [10], in assay [12], in assay [13] and in [14] was inactive. Moreover, the result in assay [15], in assay [16], in assay [17] and in assay [19] was inactive. Also, the AC50 is 1.2 µM (active) in assay [4]; 860 nM (active) and 150 nM (active) in [5]; 394 nM (active) and 339 nM (active) in assay [11]; 0.15 µM (active) in assay [15].
Regarding `CNC[C@H](O)c1cccc(O)c1`, the result in assay [1], in assay [2], in assay [3], in assay [4], in [5] and in assay [6] was inactive. Moreover, the result in assay [7], in [8], in [9], in assay [10], in assay [11] and in [12] was inactive. Also, the result in [13], in assay [20], in assay [14], in [15], in [16] and in [17] was inactive. In addition, in [19], the outcome was inactive.
Take `CC(=O)[C@H]1CC[C@H]2[C@@H]3CC=C4C[C@@H](O)CC[C@]4(C)[C@H]3CC[C@]12C`: the outcome in [1], in [2], in [3], in [4], in [5] and in [6] was inactive. Further, the outcome in assay [7], in assay [8], in [9], in [10], in assay [11] and in assay [12] was inactive. Moreover, the outcome in [13], in assay [14], in assay [15], in assay [16], in assay [17] and in assay [19] was inactive. Moreover, the AC50 in [5] is 9.48 µM (active); in assay [6], 5.69 µM (active).
For `CCCCC(CC)COCCC#N` (stereo unspecified), the result in assay [1], in assay [2], in [4], in assay [5], in [7] and in assay [8] was inactive. In addition, the result in [10], in [11], in [13], in assay [20], in assay [15] and in [16] was inactive. Further, in assay [19], the outcome was inactive. Moreover, the AC50 was 20 µM (active) in assay [3]; 24.1 µM (active) in assay [6]; 11.1 µM (active) in assay [9]; 20 µM (active) in assay [12]; 7.05 µM (active) in assay [14]; 5.08 µM (active) in assay [17].

By AC50 is commonly meant the midpoint of the concentration-response curve, whichever way the signal moves.

The record behind these values is PubChem BioAssay (EPA / NIEHS).
